{"source": "the OligoGym collection", "data": [{"target": "ARHGAP5", "test": "pooled miR-30 sensor sort-seq; sequence = guide strand", "details": "shRNA", "values": [{"sequence": "TAGATTGATATTATGATCTTGA", "sensor-assay potency score (higher = more potent)": 1.05}, {"sequence": "ATGATCTTGATCAAACTGCTTT", "sensor-assay potency score (higher = more potent)": -0.663}, {"sequence": "TGAAGTATACTACTGAACCCTG", "sensor-assay potency score (higher = more potent)": -0.25}, {"sequence": "TAATTGTGGTTGTATCAGCTGA", "sensor-assay potency score (higher = more potent)": -0.356}, {"sequence": "TTCTATAGTATGACTTGGCTTT", "sensor-assay potency score (higher = more potent)": 0.162}, {"sequence": "TTGCTTTTTGTCCAAATCCAGC", "sensor-assay potency score (higher = more potent)": -1.64}, {"sequence": "TTTCTTAACAATTTCTTTCAAG", "sensor-assay potency score (higher = more potent)": -0.634}, {"sequence": "TTTTTGTCCAAATCCAGCCTGT", "sensor-assay potency score (higher = more potent)": -0.169}, {"sequence": "TAGTAGTAGACAGAAACTCTCG", "sensor-assay potency score (higher = more potent)": 0.344}, {"sequence": "TAAACCTCTCCAGTCATGCTTA", "sensor-assay potency score (higher = more potent)": -0.431}, {"sequence": "TAGTAGACAGAAACTCTCGATT", "sensor-assay potency score (higher = more potent)": -0.0895}, {"sequence": "TTCTACACTATACTAAATGTGT", "sensor-assay potency score (higher = more potent)": -0.488}, {"sequence": "TTCTACAACAAATTTCATGTTT", "sensor-assay potency score (higher = more potent)": -0.238}, {"sequence": "TTTGAATATTGTCTTGGTCAGT", "sensor-assay potency score (higher = more potent)": -0.551}, {"sequence": "TTTATGTTGCTGACTAACCCTG", "sensor-assay potency score (higher = more potent)": -0.695}, {"sequence": "TTGCACAACATTATCAACTCAC", "sensor-assay potency score (higher = more potent)": 0.731}, {"sequence": "TTATGTTGCTGACTAACCCTGT", "sensor-assay potency score (higher = more potent)": 0.477}, {"sequence": "TAAGGTTGCATGCAGCAGCAGC", "sensor-assay potency score (higher = more potent)": -0.593}, {"sequence": "TTTTATTTCATTATGGACCATA", "sensor-assay potency score (higher = more potent)": -0.301}, {"sequence": "TCAAATAACAAAATCAGCCAGA", "sensor-assay potency score (higher = more potent)": -0.237}, {"sequence": "TACAAGACCATCATAGATCTTT", "sensor-assay potency score (higher = more potent)": 0.493}, {"sequence": "TTTAGTTATCTACACCGACTGC", "sensor-assay potency score (higher = more potent)": -0.686}, {"sequence": "TTTCTTTCAAACAACATCCCAA", "sensor-assay potency score (higher = more potent)": 0.179}, {"sequence": "TTTAGCCACAAGCATGTCCTTG", "sensor-assay potency score (higher = more potent)": -0.792}]}, {"target": "ARHGEF15", "test": "pooled miR-30 sensor sort-seq; sequence = guide strand", "details": "shRNA", "values": [{"sequence": "TAACTCAGTCAGCTCTCCCTGG", "sensor-assay potency score (higher = more potent)": -0.77}, {"sequence": "TTGGAGTAGTCGGTGGGTGGGG", "sensor-assay potency score (higher = more potent)": -0.515}, {"sequence": "TGATCTTGCTGACAGCACCCAG", "sensor-assay potency score (higher = more potent)": -1.42}, {"sequence": "TATTCTGAGGAGCTTCATCAGG", "sensor-assay potency score (higher = more potent)": -0.865}, {"sequence": "ACATAATCCACATACACCGAGA", "sensor-assay potency score (higher = more potent)": -1.37}, {"sequence": "TTGCTAGAAACCGCTCGCTGAC", "sensor-assay potency score (higher = more potent)": -1.26}, {"sequence": "TTGCGCTCAGCAGTGGAGCGGT", "sensor-assay potency score (higher = more potent)": -0.34}, {"sequence": "TTTCGGGGTAGTTCTTGTGGAG", "sensor-assay potency score (higher = more potent)": -0.734}, {"sequence": "TTGTGGAGAGGAGCCATTGTGG", "sensor-assay potency score (higher = more potent)": -1.62}, {"sequence": "TTGCTGGAGGAGTATTCTGAGG", "sensor-assay potency score (higher = more potent)": -1.94}, {"sequence": "TTGCACAGCCGGAAGCTCCTGC", "sensor-assay potency score (higher = more potent)": -0.0952}, {"sequence": "TAGGATGTGAGGACAACGGCAG", "sensor-assay potency score (higher = more potent)": 0.25}]}, {"target": "ARIH1", "test": "pooled miR-30 sensor sort-seq; sequence = guide strand", "details": "shRNA", "values": [{"sequence": "TATCCTGCAGAGAATCTTGGGA", "sensor-assay potency score (higher = more potent)": 0.446}, {"sequence": "TTTAATTGCATGAGCACTCTAG", "sensor-assay potency score (higher = more potent)": -0.104}, {"sequence": "TTTAACAGTCGATTGCACTCTA", "sensor-assay potency score (higher = more potent)": 0.745}]}]}
